Experimental data published in PubChem BioAssay AID1159580 (chemical genetic matrix, 2015).
Several values for one entry are separate records, joined by “and”; a condition that tells them apart may be missing. Identical values can stand only once. Screen size: about 5,500 compounds; about 2,000 (36%) were called active. Roughly 18% stayed inconclusive and do not appear here. Cut-off read from the data, not from the text of the source: active = normalized growth mostly below about 0.91 (no sharp cut-off); inconclusive = no clear call, values can overlap the other calls; inactive = mostly above about 0.92. The list shows a part of the results.

Assay: chemical genetic growth profiling, strain panel (AID 1159580);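 note: tested at 20 µM; growth read once vehicle control cultures reached saturation at 30 °C; 1 = growth at the plate median or of vehicle wells; lower values mean less growth of the strain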
Details: S. cerevisiae deletion strains, growth OD

Measured: normalized growth

Oc1c(Br)cc(Br)c2cccnc12
active: locus YAL013W, strain DEP1, hits give low values 0.0586 | locus YAL021C, strain ccr4, hits give low values 0.0663 | locus YAL026C, strain drs2, hits give low values 0.0631 | locus YAL030W, strain snc1, hits give low values 0.055 | locus YBL061C, strain skt5, hits give low values 0.0586 | locus YBR009C, strain hhf1, hits give low values 0.0623 | locus YBR021W, strain FUR4, hits give low values 0.0949 | locus YBR023C, strain chs3, hits give low values 0.0634 | locus YBR171W, strain sec66, hits give low values 0.0756 | locus YBR229C, strain ROT2, hits give low values 0.0506 | locus YBR231C, strain swc5, hits give low values 0.0629 | locus YBR279W, strain paf1, hits give low values 0.0612 | locus YCL011C, strain gbp2, hits give low values 0.0575 | locus YCL016C, strain dcc1, hits give low values 0.0701 | locus YCL029C, strain bik1, hits give low values 0.07 | locus YCL061C, strain MRC1, hits give low values 0.0647 | locus YCL069W, strain vba3, hits give low values 0.0645 | locus YCR088W, strain abp1, hits give low values 0.0595 | locus YDL005C, strain med2, hits give low values 0.0726 | locus YDL035C, strain GPR1, hits give low values 0.0512 | locus YDL040C, strain nat1, hits give low values 0.0563 | locus YDL074C, strain BRE1, hits give low values 0.0885 | locus YDL101C, strain DUN1, hits give low values 0.0585 | locus YDL134C, strain PPH21, hits give low values 0.0526 | locus YDL185W, strain tfp1, hits give low values 0.0677 | locus YDL192W, strain arf1, hits give low values 0.0671 | locus YDR001C, strain nth1, hits give low values 0.0572 | locus YDR069C, strain doa4, hits give low values 0.0693 | locus YDR101C, strain arx1, hits give low values 0.0674 | locus YDR137W, strain rgp1, hits give low values 0.107 | locus YDR150W, strain NUM1, hits give low values 0.0621 | locus YDR159W, strain sac3, hits give low values 0.0892 | locus YDR162C, strain NBP2, hits give low values 0.0492 | locus YDR195W, strain ref2 0.126 | locus YDR297W, strain sur2, hits give low values 0.0575 | locus YDR318W, strain mcm21, hits give low values 0.071 | locus YDR334W, strain swr1, hits give low values 0.0608 | locus YDR335W, strain msn5, hits give low values 0.0583 | locus YDR388W, hits give low values 0.0637 | locus YDR392W, strain spt3, hits give low values 0.0808 | locus YDR502C, strain sam2, hits give low values 0.0753 | locus YEL003W, strain gim4, hits give low values 0.0546 | locus YEL037C, strain rad23, hits give low values 0.0573 | locus YEL061C, strain CIN8 (second series), hits give low values 0.145 | locus YEL061C, strain CIN8, hits give low values 0.05 | locus YER015W, strain faa2, hits give low values 0.0595 | locus YER016W, strain bim1, hits give low values 0.0608 | locus YER110C, hits give low values 0.0879 | locus YER111C, strain swi4, hits give low values 0.0694 | locus YER155C, strain BEM2 (second series), hits give low values 0.0894 | locus YER155C, strain BEM2, hits give low values 0.0691 | locus YER167W, strain BCK2, hits give low values 0.0561 | locus YFR010W, strain ubp6, hits give low values 0.0731 | locus YGL078C, strain dbp3, hits give low values 0.0674 | locus YGL086W, strain mad1, hits give low values 0.0628 | locus YGL167C, strain pmr1, hits give low values 0.079 | locus YGL173C, strain kem1, hits give low values 0.0675 | locus YGL227W, strain vid30, hits give low values 0.0683 | locus YGL240W, strain doc1, hits give low values 0.0807 | locus YGL248W, strain PDE1, hits give low values 0.0474 | locus YGL253W, strain hxk2, hits give low values 0.0544 | locus YGR078C, strain PAC10, hits give low values 0.0525 | locus YGR135W, strain pre9, hits give low values 0.0723 | locus YGR229C, strain SMI1, hits give low values 0.0593 | locus YGR252W, strain gcn5, hits give low values 0.146 | locus YHR013C, strain ard1, hits give low values 0.115 | locus YHR027C, strain rpn1, hits give low values 0.0627 | locus YHR030C, strain SLT2, hits give low values 0.0528 and 0.107 | locus YHR079C, strain IRE1 (second series), hits give low values 0.0637 | locus YHR079C, strain IRE1, hits give low values 0.113 | locus YHR094C, strain hxt1, hits give low values 0.0678 | locus YHR129C, strain ARP1, hits give low values 0.059 | locus YHR142W, strain chs7, hits give low values 0.0809 | locus YHR200W, strain rpn10, hits give low values 0.0663 | locus YIL066C, strain RNR3, hits give low values 0.051 | locus YIL073C, strain SPO22, hits give low values 0.15 | locus YIL125W, strain kgd1, hits give low values 0.0707 | locus YIR030C, strain dcg1, hits give low values 0.0676 | locus YJL092W, strain hpr5, hits give low values 0.0584 | locus YJL095W, strain BCK1 (second series), hits give low values 0.0568 | locus YJL095W, strain BCK1, hits give low values 0.0606 and 0.106 | locus YJL115W, strain asf1, hits give low values 0.072 | locus YJL129C, strain trk1, hits give low values 0.0904 | locus YJL134W, strain LCB3, hits give low values 0.0513 | locus YJL154C, strain vps35, hits give low values 0.0576 | locus YJL164C, strain tpk1, hits give low values 0.0622 | locus YJL166W, strain qcr8, hits give low values 0.0631 | locus YJL168C, strain set2, hits give low values 0.0664 | locus YJL187C, strain SWE1 (second series), hits give low values 0.0507 | locus YJR043C, strain POL32, hits give low values 0.0636 | locus YJR066W, strain TOR1, hits give low values -4.7e-05
